Experimental data reported in PubChem BioAssay (EPA / NIEHS).
Active and inactive are the calls of the source. Rule for the calls: active = hit-call score of the fitted dose curve at least 0.9, where 1 is the maximum; inactive = score below 0.9.

Columns and labels:
[1] = read-out: Interleukin-8 (IL8), CXCL8 (gene 3576); test: BSK_CASM3C_IL8: BioMAP Diversity Plus: CASM3C Assay for Interleukin-8 (IL8) Biomarker Activity (AID 2283042); conditions: primary human coronary artery smooth muscle cells; actives raise or lower the signal;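 note: IL-8 protein level quantified by ELISA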
[2] = read-out: Human Leukocyte Antigen - DR isotype (HLADR), HLA-DRA (gene 3122); test: BSK_CASM3C_HLADR: BioMAP Diversity Plus: CASM3C Assay for Human Leukocyte Antigen - DR isotype (HLADR) Biomarker Activity (AID 2283043); conditions: primary human coronary artery smooth muscle cells; actives raise or lower the signal;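 note: cell-surface HLA-DR protein level quantified by ELISA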
[3] = read-out: Macrophage colony-stimulating factor (MCSF), CSF1 (gene 1435); test: BSK_CASM3C_MCSF: BioMAP Diversity Plus: CASM3C Assay for Macrophage colony-stimulating factor (MCSF) Biomarker Activity (AID 2283044); conditions: primary human coronary artery smooth muscle cells; actives raise or lower the signal;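 note: M-CSF protein amount quantified by ELISA after 24 h exposure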
[4] = read-out: Low-density lipoprotein receptor (LDLR), LDLR (gene 3949); test: BSK_CASM3C_LDLR: BioMAP Diversity Plus: CASM3C Assay for Low-density lipoprotein receptor (LDLR) Biomarker Activity (AID 2283045); conditions: primary human coronary artery smooth muscle cells; actives raise or lower the signal;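 note: LDLR protein level on the cell surface quantified by ELISA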
[5] = read-out: Monocyte Chemoattractant Protein-1 (MCP1), CCL2 (gene 6347); test: BSK_CASM3C_MCP1: BioMAP Diversity Plus: CASM3C Assay for Monocyte Chemoattractant Protein-1 (MCP1) Biomarker Activity (AID 2283046); conditions: primary human coronary artery smooth muscle cells; actives raise or lower the signal;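 note: MCP-1 level quantified by ELISA 24 h after dosing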
[6] = BSK_CASM3C_Proliferation: Cell Proliferation Assessment in the BioMAP Diversity Plus: CASM3C Assay (AID 2283047); conditions: primary human coronary artery smooth muscle cells;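 note: sulforhodamine B total protein stain as relative cell number at 560 nm; sub-confluent cells exposed 48 h before staining; fitted both ways against DMSO so gain or loss of cell number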
[7] = read-out: Monokine induced gamma interferon (MIG), CXCL9 (gene 4283); test: BSK_CASM3C_MIG: BioMAP Diversity Plus: CASM3C Assay for Monokine induced gamma interferon (MIG) Biomarker Activity (AID 2283048); conditions: primary human coronary artery smooth muscle cells; actives raise or lower the signal;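 note: MIG protein level measured by ELISA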
[8] = read-out: serum amyloid A (SAA), SAA1 (gene 6288); test: BSK_CASM3C_SAA: BioMAP Diversity Plus: CASM3C Assay for serum amyloid A (SAA) Biomarker Activity (AID 2283049); conditions: primary human coronary artery smooth muscle cells; actives raise or lower the signal;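 note: SAA protein level quantified by ELISA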
[9] = BSK_CASM3C_SRB: Viability Assessment in the BioMAP Diversity Plus: CASM3C Assay (AID 2283050); conditions: primary human coronary artery smooth muscle cells;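 note: total protein by SRB staining as cytotoxicity measure in parallel cultures; cells exposed to compound for 24 h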
[10] = read-out: Thrombomodulin, THBD (gene 7056); test: BSK_CASM3C_Thrombomodulin: BioMAP Diversity Plus: CASM3C Assay for Thrombomodulin Biomarker Activity (AID 2283051); conditions: primary human coronary artery smooth muscle cells; actives raise or lower the signal;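 note: thrombomodulin protein level measured by ELISA 24 h after dosing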
[11] = read-out: Tissue Factor, F3 (gene 2152); test: BSK_CASM3C_TissueFactor: BioMAP Diversity Plus: CASM3C Assay for Tissue Factor Biomarker Activity (AID 2283052); conditions: primary human coronary artery smooth muscle cells; actives raise or lower the signal;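 note: cell surface tissue factor protein level read by ELISA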
[12] = read-out: Interferon-gamma inducible Protein 10 (IP10), CXCL10 (gene 3627); test: BSK_hDFCGF_IP10: BioMAP Diversity Plus: hDFCGF Assay for Interferon-gamma inducible Protein 10 (IP10) Biomarker Activity (AID 2283053); conditions: primary human foreskin fibroblasts; actives raise or lower the signal
In short: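 Cells: human dermal foreskin fibroblasts. Exposure: 24 h post-dosing. Detection: IP-10 ELISA, with values expressed against DMSO controls and fitted in both directions.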

[13] = read-out: Urokinase-type plasminogen activator receptor (uPAR), PLAUR (gene 5329); test: BSK_CASM3C_uPAR: BioMAP Diversity Plus: CASM3C Assay for Urokinase-type plasminogen activator receptor (uPAR) Biomarker Activity (AID 2283054); conditions: primary human coronary artery smooth muscle cells; actives raise or lower the signal;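 note: cell-surface uPAR protein level quantified by ELISA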
[14] = read-out: Vascular cell adhesion molecule 1 (VCAM1), VCAM1 (gene 7412); test: BSK_CASM3C_VCAM1: BioMAP Diversity Plus: CASM3C Assay for Vascular cell adhesion molecule 1 (VCAM1) Biomarker Activity (AID 2283055); conditions: primary human coronary artery smooth muscle cells; actives raise or lower the signal;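 note: VCAM-1 protein level quantified by ELISA on the cells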
[15] = read-out: Collagen III, COL3A1 (gene 1281); test: BSK_hDFCGF_CollagenIII: BioMAP Diversity Plus: hDFCGF Assay for Collagen III Biomarker Activity (AID 2283056); conditions: primary human foreskin fibroblasts; actives raise or lower the signal
In short: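 ELISA readout of Collagen III in human dermal (foreskin) fibroblasts, taken 24 h post-treatment. Gain or loss relative to DMSO vehicle fitted in both directions.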

[16] = read-out: Epidermal growth factor receptor (EGFR), EGFR (gene 1956); test: BSK_hDFCGF_EGFR: BioMAP Diversity Plus: hDFCGF Assay for Epidermal growth factor receptor (EGFR) Biomarker Activity (AID 2283057); conditions: primary human foreskin fibroblasts; actives raise or lower the signal
In short: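 Dosing human primary skin fibroblasts, then measuring surface EGFR by ELISA at 24 h, gives the endpoint; gains and losses relative to DMSO were fitted in both directions.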

[17] = read-out: Interleukin-8 (IL8), CXCL8 (gene 3576); test: BSK_hDFCGF_IL8: BioMAP Diversity Plus: hDFCGF Assay for Interleukin-8 (IL8) Biomarker Activity (AID 2283058); conditions: primary human foreskin fibroblasts; actives raise or lower the signal
In short: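 IL-8 levels read by ELISA at 24 hours after dosing human skin fibroblast cultures. Parallel SRB staining assessed overt cytotoxicity, and gain or loss of signal was fitted against DMSO control.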

[18] = BSK_hDFCGF_Proliferation: Cell Proliferation Assessment in the BioMAP Diversity Plus: hDFCGF Assay (AID 2283059); conditions: primary human foreskin fibroblasts;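 note: curves fitted for both rise and fall of signal versus DMSO baseline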
In short: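 Steps: dose primary human dermal fibroblasts (foreskin); […] fix in 10% TCA; stain with 0.1% SRB; read 560 nm; fit gain or loss of signal against DMSO.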

[19] = read-out: Macrophage colony-stimulating factor (MCSF), CSF1 (gene 1435); test: BSK_hDFCGF_MCSF: BioMAP Diversity Plus: hDFCGF Assay for Macrophage colony-stimulating factor (MCSF) Biomarker Activity (AID 2283060); conditions: primary human foreskin fibroblasts; actives raise or lower the signal
In short: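 M-CSF levels read by ELISA at 24 h post-dosing in human skin fibroblasts. Parallel cultures stained with SRB assessed cytotoxicity at the same time point; response fitted in both directions against the DMSO baseline.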

[20] = BSK_hDFCGF_SRB: Viability Assessment in the BioMAP Diversity Plus: hDFCGF Assay (AID 2283061); conditions: primary human foreskin fibroblasts;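 note: cells exposed to compound for 24 h before the read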
In short: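 Viability was read as total protein: after 10% TCA fixation, wells were stained with 0.1% sulforhodamine B and read at 560 nm. Primary human foreskin fibroblasts were dosed for 24 h, with bidirectional fitting versus DMSO.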

For `COc1c(Cl)ccc(Cl)c1C(=O)O`, the outcome [1] was “inactive”, the outcome [2] was “inactive” and the outcome [3] was “inactive”. For the same compound, the outcome [4] was “inactive”, the outcome [5] was “inactive” and the outcome [6] was “inactive”. For the same compound, the outcome [7] was “inactive”, the outcome [8] was “inactive” and the outcome [9] was “inactive”. The outcome [10] was “inactive”, the outcome [11] was “inactive” and the outcome [12] was “inactive”. For the same compound, the outcome [13] was “inactive”, the outcome [14] was “inactive” and the outcome [15] was “inactive”. The outcome [16] was “inactive”, the outcome [17] was “inactive” and the outcome [18] was “inactive”. For the same compound, the outcome [19] was “inactive” and the outcome [20] was “inactive”.
With `C[C@]12CC[C@@H]3c4ccc(O)cc4C[C@@H](CCCCCCCCCS(=O)CCCC(F)(F)C(F)(F)F)[C@H]3[C@@H]1CC[C@@H]2O` (stereo not given in full) the outcome [1] was “inactive”, the outcome [2] was “inactive” and the outcome [3] was “inactive”. For the same compound, the AC50 [4] was 2.73 µM (active), the outcome [5] was “inactive” and the outcome [6] was “inactive”. For the same compound, the outcome [7] was “inactive”, the outcome [8] was “inactive” and the outcome [9] was “inactive”. The outcome [10] was “inactive”, the outcome [11] was “inactive” and the outcome [12] was “inactive”. The outcome [13] was “inactive”, the outcome [14] was “inactive” and the outcome [15] was “inactive”. For the same compound, the outcome [16] was “inactive”, the outcome [17] was “inactive” and the AC50 [18] was 4.75 µM (active). For the same compound, the outcome [19] was “inactive” and the outcome [20] was “inactive”.
For `COC(=O)CSc1cc(N=c2sc(=O)n3n2CCCC3)c(F)cc1Cl`, the outcome [1] was “inactive”, the outcome [2] was “inactive” and the AC50 [3] was 3.97 µM (active). The outcome [4] was “inactive”, the outcome [5] was “inactive” and the AC50 [6] was 29.6 µM (active). The outcome [7] was “inactive”, the outcome [8] was “inactive” and the outcome [9] was “inactive”. For the same compound, the outcome [10] was “inactive”, the outcome [11] was “inactive” and the outcome [12] was “inactive”. For the same compound, the outcome [13] was “inactive”, the outcome [14] was “inactive” and the outcome [15] was “inactive”. For the same compound, the outcome [16] was “inactive”, the outcome [17] was “inactive” and the outcome [18] was “inactive”. For the same compound, the outcome [19] was “inactive” and the outcome [20] was “inactive”.
In the case of `COC(=O)c1c(Cl)nn(C)c1S(=O)(=O)NC(=O)Nc1nc(OC)cc(OC)n1`, the outcome [1] is reported as “inactive”, the outcome [2] is reported as “inactive” and the outcome [3] is reported as “inactive”. The outcome [4] was “inactive”, the outcome [5] was “inactive” and the outcome [6] was “inactive”. The outcome [7] was “inactive”, the outcome [8] was “inactive” and the outcome [9] was “inactive”. For the same compound, the outcome [10] was “inactive”, the outcome [11] was “inactive” and the outcome [12] was “inactive”. The outcome [13] was “inactive”, the outcome [14] was “inactive” and the outcome [15] was “inactive”. The outcome [16] was “inactive”, the outcome [17] was “inactive” and the outcome [18] was “inactive”. For the same compound, the outcome [19] was “inactive” and the outcome [20] was “inactive”.
In the case of `COCCO`, the outcome [1] is reported as “inactive”, the outcome [2] is reported as “inactive” and the outcome [3] is reported as “inactive”. For the same compound, the outcome [4] was “inactive”, the outcome [5] was “inactive” and the outcome [6] was “inactive”. For the same compound, the outcome [7] was “inactive”, the outcome [8] was “inactive” and the outcome [9] was “inactive”. The outcome [10] was “inactive”, the outcome [11] was “inactive” and the outcome [12] was “inactive”. For the same compound, the outcome [13] was “inactive”, the outcome [14] was “inactive” and the outcome [15] was “inactive”. The outcome [16] was “inactive”, the outcome [17] was “inactive” and the outcome [18] was “inactive”. For the same compound, the outcome [19] was “inactive” and the outcome [20] was “inactive”.
With `O=C(O)C1(C(=O)Nc2ccc(Cl)cc2Cl)CC1` the outcome [1] was “inactive”, the outcome [2] was “inactive” and the outcome [3] was “inactive”. The outcome [4] was “inactive”, the outcome [5] was “inactive” and the outcome [6] was “inactive”. The outcome [7] was “inactive”, the outcome [8] was “inactive” and the outcome [9] was “inactive”. For the same compound, the outcome [10] was “inactive”, the outcome [11] was “inactive” and the outcome [12] was “inactive”. The outcome [13] was “inactive”, the outcome [14] was “inactive” and the AC50 [15] was 24.5 µM (active). The outcome [16] was “inactive”, the outcome [17] was “inactive” and the outcome [18] was “inactive”. The outcome [19] was “inactive” and the outcome [20] was “inactive”.
